# Laboratory results taken from the supplement of paper PMC11417369.
# ± gives the standard deviation of the averaged measurements. Whole data set: some 25,000 sequences, median “ln(normalized median fluorescence intensity)” near 8.9, cut for the highest 2% near 10. The sample holds the highest values, similar sequences and a random draw of the others, so the mix is not that of the screen.
# Tested on: PfAP2-LT AP2 domain (GST-tagged)
# Test: gcPBM binding intensity (ln(normalized median fluorescence intensity)); higher = stronger DNA binding
# How it was run: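 In this array assay, P. falciparum DNA-binding domains with a GST tag, expressed in E. coli, were applied for 1 h to primer-extended double-stranded 36-bp intergenic genomic probes and negative controls on an Agilent 4 × 180k array. Bound protein was visualised with Alexa488 anti-GST antibody at 488 nm. Binding intensity is the highest Masliner-normalised natural-log median intensity across replicate spots of either probe orientation.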
row,Sequence,gcPBM binding intensity (ln)
1,TATACGCAGAAACACACACACATACACCCACATACA [CACACA_site1723],10 ± 0.26
2,GAATATTAAACAAACACACACACATATATTTATATA [CACACA_site7563],9.73 ± 0.27
3,CATACACCCGGACACACACACACACCCATATATAAT [CACACA_site4494],10 ± 0.35
4,AAAATAACGAGTCAAACACACATATATATATATATA [CACACA_site2039],10.1 ± 0.2
5,TTTTCCCTCTTATTCACACAAAAAAAATAAAATAAA [CACACA_site4656],8.2 ± 0.42
6,ATAATCCACAAGCACACACACACACCCATATATATA [CACACA_site1268],10.1 ± 0.35
7,AGGATACACGGACACACACACATATAGATTTATATA [CACACA_site6552],9.78 ± 0.51
8,TTCATTTATATAATCACACATTTTATCATCTATGTT [CACACA_site4327],8.98 ± 0.47
9,CAAAGACACAAACACACACACACATACATACATACA [CACACA_site453],10.3 ± 0.42
10,TGTACCTTATTAATATATTTAACTCGCCTTATATAC [XGTACX_negctrl_site289],8.96 ± 0.36
11,TAACTTTGAAAAGATGGTACACAATAATATATATAT [XGTACX_site8667],8.83 ± 0.35
12,AACAATCAAATAGACACACACACACCCAAACATAAA [CACACA_site2757],10.1 ± 0.11
13,ATAATATATTTATGTTGTACAAGGAAAATTTTGAAA [XGTACX_site3472],8.76 ± 0.42
14,ATGTAGACTGAAACCACACACACATATATATATATA [CACACA_site606],10.2 ± 0.2
15,TATAAACACCCATATAAACACACATACATACATACA [CACACA_site8791],9.51 ± 0.33
16,TATTTATTTATAAACACACAAATATTTTTATTTATA [CACACA_site6889],8.49 ± 0.32
17,CAAGCACAGAAACACACACACACACCGACACAGACA [CACACA_site4359],10.1 ± 0.15
18,GGAATATAAATACATACACACATATATATATATATA [CACACA_site4998],10 ± 0.33
19,AATAGAATAATCCTTACACACACACCCACACGAATA [CACACA_site8053],9.87 ± 0.16

row,Sequence,gcPBM binding intensity (ln)
1,CATACATACAGACACACACACATATTTATATTTATA [CACACA_site6172],9.9 ± 0.41
2,TAATATAATCTGAGTGCACACAAATAAATAAACATA [CACACA_site8032],9.16 ± 0.44
3,CATATACATACACATACACACATACACCCATACACA [CACACA_site8514],9.68 ± 0.29
4,TAATTAACCTATGCATTCATATAGATACATAAATAT [CACACA_negctrl_site885],8.72 ± 0.51
5,ATAGACAGCGCACAAACACACAAACACCCACCCACA [CACACA_site8043],9.99 ± 0.31
6,AAAAAAAAAATATACACACACATATAAATATAAATA [CACACA_site7574],9.34 ± 0.42
7,TTAGTTATTAAAAAAAGTACATAAGTAGATATCATC [XGTACX_site8712],8.7 ± 0.45
8,TTTTTTTAAAAAAAGGGTACATATATATATTTTTCT [XGTACX_site1066],8.43 ± 0.49
9,AAAAATAAAAAAATGACACACATATATATATATATA [CACACA_site2307],9.85 ± 0.11
10,TATACTCATATATAAACACACAAAAAAAAAAAAAAA [CACACA_site5165],8.72 ± 0.45
11,ATATATATATATATATGTACATATATATATAATTTT [XGTACX_site4146],9.34 ± 0.54
12,CGTGGGAGCGGACACACACACACACCCATATATATA [CACACA_site4340],9.86 ± 0.41
13,ATATTTAGGAAAAATAGTACACATTTAAATAATAAT [XGTACX_site7989],8.68 ± 0.47
14,TTATATTAAACAAACACACACATATAAATATAAATA [CACACA_site7174],9.23 ± 0.3
15,ATTATGTGCCAATACACACACACATATATATATATA [CACACA_site468],10.38 ± 0.078
16,ATTTCAAATTAATTTACACACTTCATACTAAAAGAC [CACACA_site3176],8.71 ± 0.4
17,CAAAAGCGATACGGCACACATTTCCTGTTTAAATGA [CACACA_site5519],8.99 ± 0.58
18,ACCATATAAATAAACACACACACACGGATATAAATA [CACACA_site7157],10.1 ± 0.2
19,TCTTTTTTTTTTTATTGTACAAGAAAAGGAAAAAAT [XGTACX_site3717],8.05 ± 0.31

row,Sequence,gcPBM binding intensity (ln)
1,ATATATTAATATGTGTGTACTTAACCATTCATATGT [XGTACX_site7395],9.1 ± 0.4
2,AATAATAAATATATATATATATATATATATATATTT [CACACA_negctrl_site786],9.04 ± 0.21
3,ATGTACCTATTTCATACACACACACCCACAAACAAA [CACACA_site8232],9.66 ± 0.16
4,CATATATACACATACACACACACACGGACACGCACA [CACACA_site6910],10.07 ± 0.085
5,TATAATAAATCAAATGCACACACACTAATAAAAAAA [CACACA_site7937],9.63 ± 0.35
6,AAAAAAAAAAAACACACACACACACCCACAAAATAT [CACACA_site1447],10.31 ± 0.028
7,TACTATAACAGACATACACACAAAAAAAAAAAAAAA [CACACA_site538],9.03 ± 0.47
8,GGTGATAATAAGCATACACACACACCCAAAAAAAAA [CACACA_site8137],9.59 ± 0.35
9,ATATATATATATAATGCACACATTATAAATTATGTA [CACACA_site5802],9.02 ± 0.31
10,TAATAATAGTCTAATACATGCATCGATAACGGAACT [TGCATGCA_site98],8.82 ± 0.32
11,TATATACAAAATGCCTGTACATATATATTTATTTAT [XGTACX_site761],8.85 ± 0.35
12,TATAAAATTACATTTTGTCATTTATTTTTTCCCACT [TGCATGCA_negctrl_site110],8.54 ± 0.63
13,ATAAATATTGGGTGCACACACATAATATATATATAT [CACACA_site2272],9.59 ± 0.35
14,TATACAGATAAATACACACACATATATATATATATA [CACACA_site4178],10.2 ± 0.33
15,AATATAATATAAGGATCACACACAAACACCCATATA [CACACA_site8084],9.77 ± 0.2
16,TATATAAATGGACACACACACACCTTATAATTATTA [CACACA_site6093],10 ± 0.38
17,CTTACCAAAAAACACACACACACAAAATATATAAAT [CACACA_site1870],10.1 ± 0.24
18,ATATATATTTAAAGATGTACATAATGAAATGGTTAT [XGTACX_site4706],9.01 ± 0.47
